Measured values published in the supplement of paper PMC12297408.
Unmarked numbers belong to inactive results.

Test system: Plasmodium falciparum NF54/iGP1_RE9H ulg8 stage V gametocytes
Assay: gametocyte viability (luciferase signal relative to DMSO control) (% of DMSO control); higher = less gametocytocidal activity, active = 50 or less
Details: exposure time: 72 h
Summary of the method: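 In 96-well plates holding nanolitre spots of compound (10 mM DMSO stocks), NF54/iGP1_RE9Hulg8 stage V gametocytes from day 12 were added at ~2.5% gametocytemia and 3% hematocrit in medium with 0.5% Albumax II, giving single wells at 10 µM or 1 µM. Incubation lasted 72 h at 37 °C. Each 90 µl sample then received 10 µl D-luciferin (30 mg/ml) before luminescence reading on an IVIS Lumina II, and viability was normalized to the mean of DMSO vehicle wells on the same plate.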

Row | SMILES | gametocyte viability (concentration: 1 µM) | gametocyte viability (concentration: 10 µM)
1 | N#CC(C#N)=Cc1ccc([N+](=O)[O-])c(O)c1 | 107 | 102
2 | OC[C@H]1O[C@@H](n2cnc3cc(Cl)c(Cl)cc32)[C@H](O)[C@@H]1O [5,6-dichloro-1-β-D-ribofuranosylbenzimidazole] | 112 | 119
3 | Cc1ccccc1-n1c(Cn2ncc3c(N)ncnc32)nc2cccc(C)c2c1=O | 94.7 | 104
4 | N#CC(C#N)=Cc1cc(O)c(O)c([N+](=O)[O-])c1 | 103 | 101
5 | O=c1[nH]c2ccc(Cl)cc2c(N[C@@H]2CN3CCC2CC3)c1-c1nc2ccccc2[nH]1 | 112 | 120
6 | COC[C@H]1OC(=O)c2coc3c2[C@@]1(C)C1=C(C3=O)[C@@H]2CCC(=O)[C@@]2(C)C[C@H]1OC(C)=O [Wortmannin] | 91.8 | 89.3
7 | CC(C)(C)c1cc(C=C(C#N)C#N)cc(C(C)(C)C)c1O | 101 | 110
8 | C/C(O)=C(\C#N)C(=O)Nc1cc(Br)ccc1Br | 110 | 101
9 | Cc1ccccc1-n1c(Cn2cnc3c(N)ncnc32)nc2cccc(C)c2c1=O | 101 | 96.9
10 | N#C/C(=C\c1ccc(O)c(O)c1)C(N)=S | 101 | 101
11 | N#CC(C#N)=Cc1cc(O)c(O)c(O)c1 | 104 | 97.9
12 | CC(=O)c1c(O)c(C)c(O)c(Cc2c(O)c3c(c(C(=O)/C=C/c4ccccc4)c2O)OC(C)(C)C=C3)c1O [Rottlerin] | 100 | 96.9
13 | N#CC(C#N)=Cc1ccc(O)c(O)c1 | 99 | 104
14 | CCN1CCN(C(=O)Cc2ccc(Nc3ncc(F)c(Nc4ccc(C(=O)Nc5ccccc5Cl)cc4)n3)cc2)CC1 [Aurora A Inhibitor I] | 110 | 82.7
15 | CN[C@@H]1C[C@H]2O[C@@](C)([C@@H]1OC)n1c3ccccc3c3c4c(c5c6ccccc6n2c5c31)C(=O)NC4 [Staurosporine] | 110 | 27.1 (active)
16 | Cn1cc(C2=C(c3cn(C4CCN(Cc5ccccn5)CC4)c4ccccc34)C(=O)NC2=O)c2ccccc21 | 100 | 109
17 | CC1=C(O)C(=O)[C@@H]2O[C@@H]2C1=O [Terreic acid] | 98.4 | 64.8
